# According to the supplement of paper PMC10849652:
# Targets with a hit are over-represented here; the source holds about 7,900 in all. About 0.6% of all pairs of compound and target were hits. Unmarked numbers belong to inactive results.
# What was measured:
# Test in all cases: log2 fold change, soluble protein after heating vs DMSO (PISA); higher = thermal stabilisation; K562 cells, 10 uM, 30 min; active = over 0.2 and 3.5 SD of the protein, either way, in both replicates (recomputed)
# [1] = compound: COC1=CC=C(C=C1)CN2C=CC3=C2C=C(C=C3)C(=O)NO
# How it was run: (§1)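 K562 cells at 2×10^6 cells/mL were exposed to 10 μM compound for 30 min, then aliquots were heated for 3 min across 48°C-58°C, pooled, and extracted in PBS containing 0.5% NP-40 at 4°C. The supernatant after 21,000xg for 90 min was taken as soluble protein and measured by TMTpro 16plex LC-MS/MS with channel sums equalised. Thermal stability is reported relative to control samples, with values from duplicates. Fold changes are given on a log2 scale.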
# filanesib = compound: CON(C)C(=O)N1N=C(c2cc(F)ccc2F)S[C@@]1(CCCN)c1ccccc1 [filanesib]
# How it was run: as §1
# zotarolimus = compound: CO[C@H]1C[C@@H]2CC[C@@H](C)[C@@](O)(O2)C(=O)C(=O)N2CCCC[C@H]2C(=O)O[C@H]([C@H](C)C[C@@H]2CC[C@H](n3cnnn3)[C@H](OC)C2)CC(=O)[C@H](C)/C=C(\C)[C@@H](O)[C@@H](OC)C(=O)[C@H](C)C[C@H](C)/C=C/C=C/C=C/1C [zotarolimus]
# How it was run: as §1
# idasanutlin = compound: COc1cc(C(=O)O)ccc1NC(=O)[C@@H]1N[C@@H](CC(C)(C)C)[C@](C#N)(c2ccc(Cl)cc2F)[C@H]1c1cccc(Cl)c1F [idasanutlin]
# How it was run: as §1
# alisertib = compound: COc1cc(Nc2ncc3c(n2)-c2ccc(Cl)cc2C(c2c(F)cccc2OC)=NC3)ccc1C(=O)O [alisertib]
# How it was run: as §1
# [2] = compound: COc1cc2nc(-c3cc(F)ccc3O)nc(N[C@@H]3CNC[C@H]3C(C)(C)O)c2cc1OC
# How it was run: as §1
# gefitinib = compound: COc1cc2ncnc(Nc3ccc(F)c(Cl)c3)c2cc1OCCCN1CCOCC1 [gefitinib]
# How it was run: as §1
# [3] = compound: COc1cccc2cc(-c3nc([C@H]4CC[C@H](C(=O)O)CC4)n4ncnc(N)c34)[nH]c12
# How it was run: as §1
# lapatinib = compound: CS(=O)(=O)CCNCc1ccc(-c2ccc3ncnc(Nc4ccc(OCc5cccc(F)c5)c(Cl)c4)c3c2)o1 [lapatinib]
# How it was run: as §1
# pictilisib = compound: CS(=O)(=O)N1CCN(Cc2cc3nc(-c4cccc5[nH]ncc45)nc(N4CCOCC4)c3s2)CC1 [pictilisib]
# How it was run: as §1
# [4] = compound: CS(=O)(=O)c1ccc(-c2cnc(N)c(C(=O)Nc3ccccc3)n2)cc1
# How it was run: as §1
# crizotinib = compound: C[C@@H](Oc1cc(-c2cnn(C3CCNCC3)c2)cnc1N)c1c(Cl)ccc(F)c1Cl [crizotinib]
# How it was run: as §1
# [5] = compound: C[C@@H]1COCCN1C2=NC(=NC(=C2)C3(CC3)S(=O)(=O)C)C4=C5C=CNC5=CC=C4
# How it was run: as §1
# [6] = compound: C[C@H](C1=CC=C(C=C1)C(=O)NC2=C3C=CNC3=NC=C2)N
# How it was run: as §1
# duvelisib = compound: C[C@H](Nc1ncnc2nc[nH]c12)c1cc2cccc(Cl)c2c(=O)n1-c1ccccc1 [duvelisib]
# How it was run: as §1
# gandotinib = compound: Cc1cc(Nc2cc(CN3CCOCC3)c3nc(C)c(Cc4ccc(Cl)cc4F)n3n2)n[nH]1 [gandotinib]
# How it was run: as §1
# tozasertib = compound: Cc1cc(Nc2cc(N3CCN(C)CC3)nc(Sc3ccc(NC(=O)C4CC4)cc3)n2)n[nH]1 [tozasertib]
# How it was run: as §1
# [7] = compound: Cc1cc(SCc2sc(-c3ccc(C(F)(F)F)cc3)nc2C)ccc1OCC(=O)O
# How it was run: as §1
# doramapimod = compound: Cc1ccc(-n2nc(C(C)(C)C)cc2NC(=O)Nc2ccc(OCCN3CCOCC3)c3ccccc23)cc1 [doramapimod]
# How it was run: as §1
# ispinesib = compound: Cc1ccc(C(=O)N(CCCN)[C@@H](c2nc3cc(Cl)ccc3c(=O)n2Cc2ccccc2)C(C)C)cc1 [ispinesib]
# How it was run: as §1
# UniProt Q9BUP3, sequence (Q9BUP3 whole entry, looked up): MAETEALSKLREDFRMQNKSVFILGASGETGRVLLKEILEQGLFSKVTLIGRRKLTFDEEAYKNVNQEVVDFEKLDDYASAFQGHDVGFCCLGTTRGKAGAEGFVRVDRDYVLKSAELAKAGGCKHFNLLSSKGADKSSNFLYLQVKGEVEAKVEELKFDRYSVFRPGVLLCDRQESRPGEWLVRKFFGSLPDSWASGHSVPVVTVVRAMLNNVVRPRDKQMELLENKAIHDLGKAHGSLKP
# UniProt P00390, sequence (P00390 whole entry, looked up): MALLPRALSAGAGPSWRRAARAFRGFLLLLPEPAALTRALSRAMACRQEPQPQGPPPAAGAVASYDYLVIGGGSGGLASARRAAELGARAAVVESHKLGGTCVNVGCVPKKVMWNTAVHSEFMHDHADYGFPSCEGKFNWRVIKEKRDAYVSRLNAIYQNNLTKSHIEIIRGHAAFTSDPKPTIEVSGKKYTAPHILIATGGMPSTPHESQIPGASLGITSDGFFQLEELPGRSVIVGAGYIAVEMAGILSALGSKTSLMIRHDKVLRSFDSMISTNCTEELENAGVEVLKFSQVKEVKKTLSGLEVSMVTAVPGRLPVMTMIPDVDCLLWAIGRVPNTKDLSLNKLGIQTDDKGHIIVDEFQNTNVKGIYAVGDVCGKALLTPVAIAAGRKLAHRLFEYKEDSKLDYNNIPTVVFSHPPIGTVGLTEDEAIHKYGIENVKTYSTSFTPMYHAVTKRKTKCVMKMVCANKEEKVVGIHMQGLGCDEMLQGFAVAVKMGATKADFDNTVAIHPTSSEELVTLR
# UniProt P52789, sequence (P52789 whole entry, looked up): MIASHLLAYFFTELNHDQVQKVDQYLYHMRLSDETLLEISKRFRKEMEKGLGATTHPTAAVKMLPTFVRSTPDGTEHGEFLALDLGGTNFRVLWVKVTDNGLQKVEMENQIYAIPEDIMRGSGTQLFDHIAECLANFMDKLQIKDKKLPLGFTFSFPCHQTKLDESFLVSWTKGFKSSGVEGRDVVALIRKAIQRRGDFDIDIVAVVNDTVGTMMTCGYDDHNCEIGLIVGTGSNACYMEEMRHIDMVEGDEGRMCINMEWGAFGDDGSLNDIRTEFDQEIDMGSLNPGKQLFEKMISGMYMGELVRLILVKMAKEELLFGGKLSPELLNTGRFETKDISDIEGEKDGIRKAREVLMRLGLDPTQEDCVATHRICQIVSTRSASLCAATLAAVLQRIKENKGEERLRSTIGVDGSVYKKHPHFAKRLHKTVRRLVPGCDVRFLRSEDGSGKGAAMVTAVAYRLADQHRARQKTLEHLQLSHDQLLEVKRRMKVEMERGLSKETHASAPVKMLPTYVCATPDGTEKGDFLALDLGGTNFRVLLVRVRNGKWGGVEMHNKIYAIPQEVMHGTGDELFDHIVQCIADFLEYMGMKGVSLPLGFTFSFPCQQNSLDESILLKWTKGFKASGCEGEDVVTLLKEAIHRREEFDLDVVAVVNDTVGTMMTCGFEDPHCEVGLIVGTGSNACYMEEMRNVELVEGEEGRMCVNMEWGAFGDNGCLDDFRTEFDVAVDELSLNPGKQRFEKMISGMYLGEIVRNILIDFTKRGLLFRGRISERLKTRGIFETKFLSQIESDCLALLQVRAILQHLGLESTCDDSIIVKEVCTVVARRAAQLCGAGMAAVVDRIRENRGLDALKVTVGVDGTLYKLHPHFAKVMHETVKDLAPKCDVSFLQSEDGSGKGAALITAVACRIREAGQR
# UniProt Q00688, sequence (Q00688 whole entry, looked up): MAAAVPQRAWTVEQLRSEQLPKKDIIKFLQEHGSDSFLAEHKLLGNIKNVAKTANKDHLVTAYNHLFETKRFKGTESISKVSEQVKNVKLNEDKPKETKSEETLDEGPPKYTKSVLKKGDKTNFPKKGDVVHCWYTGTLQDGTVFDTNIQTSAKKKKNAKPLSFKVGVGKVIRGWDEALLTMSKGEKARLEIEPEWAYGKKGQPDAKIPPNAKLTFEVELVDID
# UniProt P14324, sequence (P14324 whole entry, looked up): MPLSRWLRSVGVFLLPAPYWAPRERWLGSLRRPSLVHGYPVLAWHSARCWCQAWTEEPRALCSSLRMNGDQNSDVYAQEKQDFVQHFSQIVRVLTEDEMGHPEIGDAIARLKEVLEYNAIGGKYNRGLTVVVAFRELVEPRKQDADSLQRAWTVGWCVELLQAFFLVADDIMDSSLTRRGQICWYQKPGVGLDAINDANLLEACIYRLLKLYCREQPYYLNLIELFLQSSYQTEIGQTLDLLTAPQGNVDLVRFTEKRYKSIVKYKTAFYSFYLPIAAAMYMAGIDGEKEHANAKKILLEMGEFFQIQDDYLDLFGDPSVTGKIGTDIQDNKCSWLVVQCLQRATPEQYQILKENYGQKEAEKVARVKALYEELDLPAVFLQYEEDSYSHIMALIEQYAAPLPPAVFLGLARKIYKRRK
# UniProt P07686, sequence (P07686 whole entry, looked up): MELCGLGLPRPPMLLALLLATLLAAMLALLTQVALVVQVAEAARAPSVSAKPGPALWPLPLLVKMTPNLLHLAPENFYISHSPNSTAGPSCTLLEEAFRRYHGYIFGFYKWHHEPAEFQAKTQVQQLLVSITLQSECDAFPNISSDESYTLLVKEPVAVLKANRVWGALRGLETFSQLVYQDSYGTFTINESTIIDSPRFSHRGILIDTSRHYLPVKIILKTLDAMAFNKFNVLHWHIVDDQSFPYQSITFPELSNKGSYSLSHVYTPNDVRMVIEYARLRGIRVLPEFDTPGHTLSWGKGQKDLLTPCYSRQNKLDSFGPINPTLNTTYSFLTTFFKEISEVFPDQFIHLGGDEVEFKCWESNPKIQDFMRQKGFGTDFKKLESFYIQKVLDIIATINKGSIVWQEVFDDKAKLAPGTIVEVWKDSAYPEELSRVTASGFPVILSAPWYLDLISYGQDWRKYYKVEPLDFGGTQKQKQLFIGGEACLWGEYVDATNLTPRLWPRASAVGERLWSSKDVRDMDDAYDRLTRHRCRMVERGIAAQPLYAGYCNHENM
# UniProt P37268, sequence (P37268 whole entry, looked up): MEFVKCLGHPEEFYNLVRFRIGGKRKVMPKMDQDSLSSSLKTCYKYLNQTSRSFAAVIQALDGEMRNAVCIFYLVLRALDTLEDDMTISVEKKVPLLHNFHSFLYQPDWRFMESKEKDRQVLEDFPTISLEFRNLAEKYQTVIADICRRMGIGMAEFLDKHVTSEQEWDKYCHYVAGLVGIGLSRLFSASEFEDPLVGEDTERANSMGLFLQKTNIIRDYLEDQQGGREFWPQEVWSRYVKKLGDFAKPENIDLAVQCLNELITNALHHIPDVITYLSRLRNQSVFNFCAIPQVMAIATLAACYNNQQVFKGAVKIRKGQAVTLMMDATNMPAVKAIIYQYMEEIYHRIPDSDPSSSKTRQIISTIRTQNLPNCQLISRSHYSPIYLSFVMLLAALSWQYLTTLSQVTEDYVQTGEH
# UniProt P02008, sequence (P02008 whole entry, looked up): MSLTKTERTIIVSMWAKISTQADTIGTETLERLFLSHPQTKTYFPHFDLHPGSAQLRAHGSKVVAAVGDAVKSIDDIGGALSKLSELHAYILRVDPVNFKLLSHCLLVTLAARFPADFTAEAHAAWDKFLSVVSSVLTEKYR
# UniProt P78417, sequence (P78417 whole entry, looked up): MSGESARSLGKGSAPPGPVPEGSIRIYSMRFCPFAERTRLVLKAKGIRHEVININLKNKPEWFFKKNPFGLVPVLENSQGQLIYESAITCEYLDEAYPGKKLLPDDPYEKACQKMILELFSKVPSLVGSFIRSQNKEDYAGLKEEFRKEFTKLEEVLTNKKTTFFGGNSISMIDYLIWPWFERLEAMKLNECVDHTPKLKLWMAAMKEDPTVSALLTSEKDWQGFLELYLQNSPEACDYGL
# UniProt P08236, sequence (P08236 whole entry, looked up): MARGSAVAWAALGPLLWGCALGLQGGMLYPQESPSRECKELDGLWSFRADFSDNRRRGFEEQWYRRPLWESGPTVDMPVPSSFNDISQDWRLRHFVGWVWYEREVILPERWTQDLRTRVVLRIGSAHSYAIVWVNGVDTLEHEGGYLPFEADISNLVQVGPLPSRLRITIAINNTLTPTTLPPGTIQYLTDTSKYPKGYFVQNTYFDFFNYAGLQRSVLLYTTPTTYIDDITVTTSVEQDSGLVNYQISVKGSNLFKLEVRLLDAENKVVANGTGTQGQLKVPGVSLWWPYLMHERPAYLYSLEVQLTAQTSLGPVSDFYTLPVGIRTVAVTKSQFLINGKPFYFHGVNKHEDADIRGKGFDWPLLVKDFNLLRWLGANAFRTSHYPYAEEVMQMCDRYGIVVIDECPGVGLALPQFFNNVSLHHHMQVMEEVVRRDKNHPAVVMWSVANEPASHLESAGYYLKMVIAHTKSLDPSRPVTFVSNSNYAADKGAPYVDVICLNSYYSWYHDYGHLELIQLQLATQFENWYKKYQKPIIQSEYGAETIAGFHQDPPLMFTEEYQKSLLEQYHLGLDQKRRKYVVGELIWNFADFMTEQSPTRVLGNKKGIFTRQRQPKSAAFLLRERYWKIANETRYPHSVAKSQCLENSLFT
# UniProt O00165, sequence (O00165 whole entry, looked up): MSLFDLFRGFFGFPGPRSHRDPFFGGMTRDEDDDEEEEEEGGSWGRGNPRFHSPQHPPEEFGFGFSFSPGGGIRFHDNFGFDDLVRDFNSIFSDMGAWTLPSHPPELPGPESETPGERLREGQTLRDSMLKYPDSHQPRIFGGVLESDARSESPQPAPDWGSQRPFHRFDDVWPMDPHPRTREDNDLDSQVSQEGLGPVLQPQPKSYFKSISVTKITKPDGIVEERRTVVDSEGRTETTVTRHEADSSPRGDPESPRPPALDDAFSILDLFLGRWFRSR
# UniProt P01112, sequence (P01112 whole entry, looked up): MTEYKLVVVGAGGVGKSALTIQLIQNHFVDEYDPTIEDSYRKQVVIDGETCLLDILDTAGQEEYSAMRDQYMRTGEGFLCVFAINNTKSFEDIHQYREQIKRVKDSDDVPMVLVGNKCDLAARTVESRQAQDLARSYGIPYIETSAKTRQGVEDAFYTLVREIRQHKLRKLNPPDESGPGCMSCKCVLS
Target,log2 fold change [1],log2 fold change (filanesib),log2 fold change (zotarolimus),log2 fold change (idasanutlin),log2 fold change (alisertib),log2 fold change [2],log2 fold change (gefitinib),log2 fold change [3],log2 fold change (lapatinib),log2 fold change (pictilisib),log2 fold change [4],log2 fold change (crizotinib),log2 fold change [5],log2 fold change [6],log2 fold change (duvelisib),log2 fold change (gandotinib),log2 fold change (tozasertib),log2 fold change [7],log2 fold change (doramapimod),log2 fold change (ispinesib)
GSR (UniProt P00390),0.023,-0.065,-0.039,-0.049,-0.032,0.015,-0.016,0.043,-0.057,0.036,0.009,0.046,0.029,-0.085,0.014,0.002,-0.011,-0.02,-0.047,-0.003
FKBP3 (UniProt Q00688),0.219,-0.04,0.354 (active),-0.015,-0.052,0.047,-0.023,0,-0.029,0.004,-0.02,0.017,0.074,-0.076,0.016,-0.024,0.004,-0.006,0,0.019
HBZ (UniProt P02008),0.012,-0.003,0.035,0.045,-0.077,-0.055,0.003,0.093,0.007,-0.006,0.017,0.09,0.174,-0.067,0.045,0.084,-0.005,0.014,-0.005,0.21
HAX1 (UniProt O00165),-0.056,0.017,0.004,0.04,-0.007,-0.311,-0.041,-0.014,-0.015,-0.145,0.02,-0.235,-0.043,0.16,-0.062,-0.174,-0.071,0.014,0.035,-0.59 (active)
GUSB (UniProt P08236),-0.063,-0.016,0.014,0.034,0.022,-0.084,-0.013,-0.027,0.016,0.098,0.053,0.004,-0.018,0.063,0.066,0.051,0.006,-0.039,0.042,-0.03
HIP1R (UniProt O75146),-0.011,-0.039,-0.034,-0.046,0.114,0.027,-0.025,0,-0.041,-0.011,0.016,-0.1,0.058,0.026,-0.045,-0.069,-0.008,0.029,0.007,-0.097
GSTO1 (UniProt P78417),-0.015,-0.031,-0.017,-0.037,-0.063,-0.048,-0.001,0.021,0.02,-0.033,0.047,0,0.013,-0.072,0.064,-0.017,-0.01,0,-0.02,0.036
HTATIP2 isoform 3 (UniProt Q9BUP3),-0.003,-0.091,0.364 (active),-0.031,-0.029,-0.131,0.066,0.054,-0.015,0.137,0.014,-0.106,0.023,-0.145,0.294 (active),0.003,0.013,0.027,0.003,-0.111
GIGYF2 (UniProt Q6Y7W6),0.005,0.008,0.016,0,-0.023,0.07,-0.043,-0.026,-0.016,-0.027,0.005,-0.084,0.083,0,0.006,-0.03,-0.012,0.114,-0.028,-0.179
FNTA (UniProt P49354),0.162,0.069,0.019,-0.062,-0.074,-0.01,0.056,0.044,0.04,-0.005,0.073,0.069,0.077,-0.005,0.014,0.057,-0.017,-0.014,-0.043,0.06
FUCA1 (UniProt P04066),-0.014,-0.057,-0.025,-0.044,-0.004,-0.113,0.003,0.1,0.047,0,0.019,-0.079,0.031,-0.049,0.007,0,-0.007,-0.044,0.021,-0.007
FDPS (UniProt P14324),0.048,-0.246,0.019,-0.063,0.066,0.118,-0.047,0.009,-0.018,-0.076,0.07,-0.768 (active),0.073,0.117,0.059,-0.091,-0.193,0.222,0.004,-0.493 (active)
FDFT1 (UniProt P37268),0.123,0.401 (active),0.014,0.013,0.008,-0.052,-0.01,0.042,-0.023,0,-0.009,0.105,-0.032,-0.065,0.32 (active),0.061,-0.032,0.174,0.02,0.077
HRAS (UniProt P01112),0.008,-0.023,-0.049,0.075,-0.157,-0.044,0.021,-0.015,0.076,0.012,-0.064,0.18,-0.129,-0.057,-0.025,0.068,-0.149,-0.077,-0.032,0.22
HK2 (UniProt P52789),0.035,0.031,0.03,-0.064,-0.124,0.097,-0.07,0.005,-0.206,-0.353 (active),-0.156,0.082,0.03,-0.014,0.014,-0.297 (active),-0.028,0.013,-0.026,0.161
HEXB (UniProt P07686),0.012,-0.092,-0.042,0.018,-0.058,0.017,0.005,0.044,-0.001,0.021,-0.009,-0.377 (active),0.058,-0.021,0.008,-0.013,0.012,-0.031,-0.007,-0.128
